This is an account of results in PubChem BioAssay (EPA / NIEHS).

Calls of active or inactive are those of the source. Rule for the calls: active = hit-call score of the fitted dose curve at least 0.9, where 1 is the maximum; inactive = score below 0.9.

What all share (conditions): mRNA level, 48 h; actives raise or lower the signal
Read-out in assay [1]: Cytochrome P450 (CYP1A2), CYP1A2 (gene 1544)
In words: LTEA_HepaRG_CYP1A2: Life Technologies and Expression Analysis (LTEA) Assay for Cytochrome P450 (CYP1A2) using HepaRG (AID 2283479). Summed up: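 Differentiated human HepaRG cells in serum-free induction medium exposed 48 hours in duplicate to 8 half-log concentrations from 100 uM, 0.5% DMSO. CYP1A2 mRNA quantified by qRT-PCR, normalized to ACTB, GAPDH and POLR2A; bidirectional fitting versus DMSO.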

Read-out in assay [2]: cysteine-aspartic acid protease (CASP8), CASP8 (gene 841)
In words: LTEA_HepaRG_CASP8: Life Technologies and Expression Analysis (LTEA) Assay for cysteine-aspartic acid protease (CASP8) using HepaRG (AID 2283480). In short, it runs like this: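 Concentration-response in duplicate up to 100 uM (half-log steps, 0.5% DMSO) on differentiated HepaRG cultures for 48 h. Expression change of CASP8 mRNA is determined by TaqMan qRT-PCR with housekeeping-gene normalization.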

Read-out in another assay: CYP2C8 (gene 1558)
The assay can be described thus: LTEA_HepaRG_CYP2C8: Life Technologies and Expression Analysis (LTEA) Assay for CYP2C8 using HepaRG (AID 2283483). In short, it runs like this:
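This is a transcriptional endpoint in HepaRG cultures: 48 h exposure, highest concentration 100 uM. CYP2C8 mRNA is quantified by TaqMan qRT-PCR.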

Read-out in the next assay: CYP2C9 (gene 1559)
In words: LTEA_HepaRG_CYP2C9: Life Technologies and Expression Analysis (LTEA) Assay for CYP2C9 using HepaRG (AID 2283484). In short, it runs like this:
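Eight-point concentration-response (highest 100 uM, half-log dilutions) in HepaRG cells for 48 h; CYP2C9 expression by qRT-PCR normalized to ACTB, GAPDH, POLR2A. Bidirectional fit, DMSO baseline.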

Read-out in the next assay: CYP2E1 (gene 1571)
In words: LTEA_HepaRG_CYP2E1: Life Technologies and Expression Analysis (LTEA) Assay for CYP2E1 using HepaRG (AID 2283485). Summed up: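 CYP2E1 transcript was measured by TaqMan qRT-PCR in human HepaRG cultures after 48 h chemical exposure (top 100 uM, half-log steps, 0.5% DMSO vehicle). Housekeeping-gene normalization; gain or loss fitted relative to DMSO baseline.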

Read-out in another assay: CYP4A11 (gene 1579)
The assay can be described thus: LTEA_HepaRG_CYP4A11: Life Technologies and Expression Analysis (LTEA) Assay for CYP4A11 using HepaRG (AID 2283486). Summed up: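 Differentiated HepaRG cells, 48 h after plating, exposed in duplicate for 48 h to 8 half-log concentrations up to 100 uM in 0.5% DMSO in serum-free induction medium. CYP4A11 mRNA measured by TaqMan qRT-PCR, normalized to ACTB, GAPDH and POLR2A.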

Read-out in assay [3]: Cytochrome P450 3A4 (Homo sapiens) (UniProt P08684)
The assay can be described thus: LTEA_HepaRG_CYP3A4: Life Technologies and Expression Analysis (LTEA) Assay for CYP3A4 using HepaRG (AID 2283487). Summed up: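 HepaRG, 48 h exposure, 8-pt CRC from 100 uM (half-log), 0.5% DMSO, duplicates; serum-free induction medium. Readout: CYP3A4 mRNA, qRT-PCR, ACTB/GAPDH/POLR2A normalization. Bidirectional fit vs DMSO.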

Read-out in assay [4]: DNA damage-inducible transcript 3 (DDIT3), DDIT3 (gene 1649)
The assay can be described thus: LTEA_HepaRG_DDIT3: Life Technologies and Expression Analysis (LTEA) Assay for DNA damage-inducible transcript 3 (DDIT3) using HepaRG (AID 2283488). In short, it runs like this:
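qRT-PCR readout (Fluidigm TaqMan), housekeeping-normalized to ACTB, GAPDH, POLR2A. HepaRG cells, 48 h exposure, 8-point half-log series from 100 uM in 0.5% DMSO, duplicates. Gain or loss of signal fitted against DMSO baseline.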

Read-out in assay [5]: Cytochrome P450 (CYP2B6), CYP2B6 (gene 1555)
In words: LTEA_HepaRG_CYP2B6: Life Technologies and Expression Analysis (LTEA) Assay for Cytochrome P450 (CYP2B6) using HepaRG (AID 2283481). In short, it runs like this:
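Differentiated human HepaRG cells in serum-free induction medium, dosed in duplicate for 48 h over 8 half-log concentrations topping at 100 uM (0.5% DMSO). CYP2B6 mRNA measured by TaqMan qRT-PCR, normalized to ACTB, GAPDH, POLR2A; bidirectional fit versus DMSO.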

Read-out in assay [6]: Cytochrome P450 2C19 (Homo sapiens) (UniProt P33261)
The assay can be described thus: LTEA_HepaRG_CYP2C19: Life Technologies and Expression Analysis (LTEA) Assay for CYP2C19 using HepaRG (AID 2283482). In short, it runs like this: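 Differentiated HepaRG cells in serum-free induction medium exposed 48 h in duplicate, 8 concentrations from 100 uM by half-log steps in 0.5% DMSO. CYP2C19 mRNA measured by TaqMan qRT-PCR, normalized to ACTB, GAPDH, POLR2A. Bidirectional fit versus DMSO.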

Chain of Cytochrome P450 3A4 (Homo sapiens) (P08684 whole entry, looked up): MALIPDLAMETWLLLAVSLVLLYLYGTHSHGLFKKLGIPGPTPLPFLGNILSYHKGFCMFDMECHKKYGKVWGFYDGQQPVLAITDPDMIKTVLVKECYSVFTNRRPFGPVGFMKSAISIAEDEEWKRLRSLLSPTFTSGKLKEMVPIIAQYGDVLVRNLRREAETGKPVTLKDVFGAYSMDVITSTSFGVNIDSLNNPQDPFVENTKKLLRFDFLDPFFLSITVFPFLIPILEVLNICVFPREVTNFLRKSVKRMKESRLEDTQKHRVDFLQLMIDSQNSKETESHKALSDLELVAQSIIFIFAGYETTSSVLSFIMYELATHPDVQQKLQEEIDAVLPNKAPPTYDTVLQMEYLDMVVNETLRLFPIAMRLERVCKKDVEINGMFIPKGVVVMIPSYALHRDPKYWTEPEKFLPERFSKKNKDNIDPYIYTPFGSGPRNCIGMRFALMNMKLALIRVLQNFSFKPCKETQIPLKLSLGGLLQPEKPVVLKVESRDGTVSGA
Chain of Cytochrome P450 2C19 (Homo sapiens) (P33261 whole entry, looked up): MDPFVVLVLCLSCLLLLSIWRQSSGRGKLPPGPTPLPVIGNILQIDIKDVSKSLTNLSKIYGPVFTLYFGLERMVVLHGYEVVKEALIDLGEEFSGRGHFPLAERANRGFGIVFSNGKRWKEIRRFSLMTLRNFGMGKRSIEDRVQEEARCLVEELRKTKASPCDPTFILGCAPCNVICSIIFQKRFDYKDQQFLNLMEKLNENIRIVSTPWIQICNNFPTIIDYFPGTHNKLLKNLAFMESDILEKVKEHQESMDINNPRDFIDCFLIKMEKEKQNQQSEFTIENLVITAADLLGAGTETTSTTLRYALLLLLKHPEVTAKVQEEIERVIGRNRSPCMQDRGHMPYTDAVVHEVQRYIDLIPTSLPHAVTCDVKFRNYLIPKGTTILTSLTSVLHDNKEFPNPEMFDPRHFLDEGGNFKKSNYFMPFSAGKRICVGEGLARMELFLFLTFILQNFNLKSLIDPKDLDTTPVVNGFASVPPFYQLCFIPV

On to `CCOP(=S)(OCC)SCSCC`, for which the compound was classed as inactive (in assay [1]; in assay [2]; in the assay with CYP2C8 (gene 1558); with CYP2C9 (gene 1559); in the assay with CYP2E1 (gene 1571); in the assay with CYP4A11 (gene 1579)). Moreover, in assay [4], the result was inactive. Also, the AC50 in [3] was 13.9 µM (active).
For the compound `CC(Cc1ccc(OCC(=O)O)cc1)NCC(O)c1csc(C(F)(F)F)n1` (stereo unspecified), in assay [1], the AC50 is 0.0181 µM (active). The call (in assay [2]; with CYP2C8 (gene 1558); with CYP2C9 (gene 1559); in the assay with CYP2E1 (gene 1571); with CYP4A11 (gene 1579); in [3]) was inactive.
Consider `O=C(O)C(Cl)Cl`, for which the outcome (in assay [1]; in assay [2]; with CYP2C8 (gene 1558); with CYP2C9 (gene 1559); with CYP2E1 (gene 1571); with CYP4A11 (gene 1579)) was inactive. Also, the call in assay [3] and in assay [4] was inactive.
Take `O=C(O)C1C(C(=O)O)C2(Cl)C(Cl)=C(Cl)C1(Cl)C2(Cl)Cl` (stereo unspecified): the compound was classed as inactive (in assay [1]; in assay [2]; with CYP2C8 (gene 1558); in the assay with CYP2C9 (gene 1559); with CYP2E1 (gene 1571); with CYP4A11 (gene 1579)). The compound was called inactive in assay [3] and in [4].
For `O=[N+]([O-])c1ccc(Cl)c(Cl)c1`, in [1], the half-maximal activity concentration (AC50) was 1.36 µM (active). Also, the call (in assay [2]; in the assay with CYP2C8 (gene 1558); with CYP2C9 (gene 1559); with CYP2E1 (gene 1571); with CYP4A11 (gene 1579); in assay [3]) was inactive. Moreover, the outcome in assay [4] was inactive.
In the case of `CSC(C)(C)C=NO`, the result (in assay [1]; in assay [2]; with CYP2C8 (gene 1558); with CYP2C9 (gene 1559); in the assay with CYP2E1 (gene 1571); with CYP4A11 (gene 1579)) was inactive. The compound was classed as inactive in assay [3] and in assay [4].
Take `[N-]=[N+]=[N-]`: the outcome in [1], in assay [2] and in [3] was inactive. Besides, the AC50 in the assay with CYP2C8 (gene 1558) is 79.9 µM (active); with CYP2C9 (gene 1559), 78.6 µM (active); with CYP2E1 (gene 1571) it was 67.1 µM (active); in the assay with CYP4A11 (gene 1579) it was 70.6 µM (active); in [4], 76.4 µM (active).
As to `Nc1ccc2ccccc2c1`, the values for the AC50 (in assay [1]; with CYP2E1 (gene 1571)) were 33.1 µM (active) and 33.8 µM (active), respectively. Besides, the call (in assay [2]; with CYP2C8 (gene 1558); with CYP2C9 (gene 1559); with CYP4A11 (gene 1579); in assay [3]; in assay [4]) was inactive.
Turning to `c1cc2c3c(cccc3c1)CC2`, the outcome (in assay [1]; in [2]; with CYP2C8 (gene 1558); with CYP2C9 (gene 1559); with CYP4A11 (gene 1579); in assay [3]) was inactive. The outcome in assay [4] was inactive. Besides, the results for the AC50 (in [5]; with CYP2E1 (gene 1571)) were 50 µM (active) and 0.391 µM (active), respectively.
On to `CCCCN(CCCC)SN(C)C(=O)Oc1cccc2c1OC(C)(C)C2`, for which the result (in [1]; in assay [2]; in the assay with CYP2C8 (gene 1558); with CYP2C9 (gene 1559); with CYP4A11 (gene 1579); in assay [4]) was inactive. For the same compound, the AC50 was 41.5 µM (active) with CYP2E1 (gene 1571) and 8.27 µM (active) in [3].
For the compound `CCCCc1ccccc1`, the half-maximal activity concentration (AC50) in [1] is 50 µM (active). The result (in assay [2]; with CYP2C8 (gene 1558); in the assay with CYP2C9 (gene 1559); with CYP2E1 (gene 1571); with CYP4A11 (gene 1579); in assay [3]) was inactive. The outcome in assay [4] was inactive.
On to `CCCCN(CCCC)N=O`, for which the call (in [1]; in [2]; in the assay with CYP2C8 (gene 1558); with CYP2C9 (gene 1559); with CYP2E1 (gene 1571); with CYP4A11 (gene 1579)) was inactive. Also, the compound was called inactive in assay [3] and in assay [4].
As to `ClC(Cl)(Cl)c1ccccc1`, the result (in [1]; in assay [2]; with CYP2C8 (gene 1558); with CYP2C9 (gene 1559); with CYP2E1 (gene 1571); with CYP4A11 (gene 1579)) was inactive. Besides, the result in assay [3] and in assay [4] was inactive.
On to `CCOP(=S)(Oc1ccc([N+](=O)[O-])cc1)c1ccccc1` (stereo unspecified), for which the AC50 in assay [1] was 24.2 µM (active); in assay [6] it was 6.06 µM (active); with CYP2C8 (gene 1558), 2.42 µM (active); with CYP2E1 (gene 1571), 37.3 µM (active); with CYP4A11 (gene 1579), 10.8 µM (active); in assay [3], 4.84 µM (active). Moreover, the compound was classed as inactive (in assay [2]; with CYP2C9 (gene 1559); in assay [4]).
On to `Nc1ccc(Cl)cc1`, for which, in assay [1], the AC50 was 33.4 µM (active). The compound was classed as inactive (in assay [2]; with CYP2C8 (gene 1558); with CYP2C9 (gene 1559); with CYP2E1 (gene 1571); with CYP4A11 (gene 1579); in [3]). The outcome in [4] was inactive.
On to `ClC1=C(Cl)C2(Cl)C3C(Cl)C(Cl)CC3C1(Cl)C2(Cl)Cl` (stereo unspecified), for which the compound was classed as inactive (in assay [1]; in assay [2]; with CYP2C9 (gene 1559)). In addition, the AC50 in the assay with CYP2C8 (gene 1558) was 2.17 µM (active); in the assay with CYP2E1 (gene 1571) it was 27.7 µM (active); with CYP4A11 (gene 1579), 24.6 µM (active); in assay [3], 4.39 µM (active); in assay [4], 82.1 µM (active).
`CC(Cl)(Cl)C(=O)O`: the compound was classed as inactive (in [1]; in [2]; with CYP2C8 (gene 1558); with CYP2C9 (gene 1559); with CYP2E1 (gene 1571); with CYP4A11 (gene 1579)). The result in assay [3] and in assay [4] was inactive.
`CCOS(=O)(=O)OCC`: the compound was classed as inactive (in [1]; in [2]; with CYP2C8 (gene 1558); in the assay with CYP2C9 (gene 1559); with CYP2E1 (gene 1571); with CYP4A11 (gene 1579)). The call in assay [3] and in assay [4] was inactive.
Regarding `Nc1cc2c3c(c1)C(c1ccccc1)=N[C@@H](NC(=O)c1cccnc1)C(=O)N3CC2`, the AC50 is 50 µM (active) in [1], 12.2 µM (active) with CYP2E1 (gene 1571), 50 µM (active) in the assay with CYP4A11 (gene 1579) and 7.78 µM (active) in assay [3]. The compound was classed as inactive (in assay [2]; in the assay with CYP2C8 (gene 1558); with CYP2C9 (gene 1559); in assay [4]).
Take `CN(C)C(=O)Cl`: the call (in assay [1]; in [2]; with CYP2C8 (gene 1558); with CYP2C9 (gene 1559); in the assay with CYP2E1 (gene 1571); with CYP4A11 (gene 1579)) was inactive. Further, the outcome in assay [3] and in assay [4] was inactive.
